D2 PAM-1: D2 dopamine receptor (human) potentiation; actives 0.34% (n = 340,000); potentiation, % at 10 µM; P14416; HEK293 T-REx D2, calcium flux, EC20 dopamine potentiation; AID 485347;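 active = potentiation over 3 SD above the plate norm, cut at about 30% in these data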; note: 0% is about no effect
Target sequence (P14416 whole entry, looked up): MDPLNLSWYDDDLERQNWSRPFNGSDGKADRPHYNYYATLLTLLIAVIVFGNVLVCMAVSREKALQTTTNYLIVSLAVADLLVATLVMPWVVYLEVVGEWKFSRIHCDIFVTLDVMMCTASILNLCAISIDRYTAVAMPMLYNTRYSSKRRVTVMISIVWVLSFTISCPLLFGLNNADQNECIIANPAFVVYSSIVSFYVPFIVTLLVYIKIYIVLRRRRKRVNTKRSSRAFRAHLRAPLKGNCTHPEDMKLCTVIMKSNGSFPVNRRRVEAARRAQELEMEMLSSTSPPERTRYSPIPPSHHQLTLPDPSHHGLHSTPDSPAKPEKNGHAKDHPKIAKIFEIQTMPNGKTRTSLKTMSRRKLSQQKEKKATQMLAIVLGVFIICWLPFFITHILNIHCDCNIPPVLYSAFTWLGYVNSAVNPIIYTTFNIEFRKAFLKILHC
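Tetracycline-induced HEK293 T-REx cells force-coupled to calcium signalling expressed D2; compounds were pin-added after a 10 s baseline, read kinetically 180 s, then an EC20 dopamine challenge followed with a further 180 s calcium read.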
D2 PAM-2: potentiates the human D2 dopamine receptor allosterically. potentiation, % (test concentration not listed). P14416. DiscoveRx D2 beta-arrestin cells, luminescence, 90 min; 100% = 57 uM dopamine signal. actives 0.23% (n = 360,000); in the data active = potentiation above about 50%; inconclusive = mostly about 30% to 49%
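PathHunter D2 cells, attached overnight at 37 deg C, received compound in DMSO plus dopamine at EC20 (50 nM final) for 90 min at 37 deg C. Beta-arrestin recruitment was read as luminescence after 1 h with detection reagent at ambient temperature.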
D2 ag-1: activates the human D2 dopamine receptor; P14416; DiscoveRx PathHunter D2 beta-arrestin, luminescence, 90 min; 100% = 57 uM dopamine signal; activation, % (concentration not given with the values); actives 0.084% (n = 360,000); AID 624465; in the data active = activation above about 40%; inconclusive = between about 15% and that limit
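Agonist mode: compounds alone added to overnight-plated D2 PathHunter cells for 90 min at 37 C, with 57 uM final dopamine (EC100) defining full response. Beta-arrestin recruitment detected by chemiluminescent reagent, read after 1 h at ambient temperature.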
D2 antagonist: D2 dopamine receptor (human) antagonism; actives 2% (n = 340,000); HEK293 TREx D2 cells, calcium flux, dopamine EC80; AID 485344; inhibition, % at 10 µM; P14416; in the data active = inhibition above about 30%; inactive = below that, where a call was filed; note: 0% is about no effect
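Calcium mobilization kinetics were recorded at 1 s intervals in tetracycline-induced HEK293 T-REx D2 cells, first for 180 s after compound addition and then 180 s after EC80 dopamine.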
D2 ag-2: activates the human D2 dopamine receptor. activation, % at 2 µM. actives 0.53% (n = 340,000). P14416. HEK293 T-REx D2 cells, calcium flux agonist mode;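 active = activation over 3 SD above normal in the single-dose calcium agonist read, cut at about 30% in these data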; note: 0% is about no effect
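Agonism scored from kinetic calcium signal (1 read/sec, 180 s) following compound pin transfer, after a 10 s baseline. Cells: HEK293 Trex line expressing inducible D2 receptor coupled to calcium, dye-loaded after overnight culture at 30 C.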
Numbers without * were called inactive; ? = inconclusive; / = no result given. Compounds with a hit are over-represented: about 2.4% of the library has one in this group of screens.

SMILES	D2 PAM-1	D2 PAM-2	D2 ag-1	D2 antagonist	D2 ag-2
O=C(NCCc1nc2ccccc2n1Cc1ccccc1F)c1ccc(F)cc1	3	/	/	/	-2
COc1ccc(S(=O)(=O)N2CCC(C(=O)NCCN3CCOCC3)CC2)cc1C	-4	-10	-4	34*	1
CCCCNC(=O)C(CC)Sc1nnc(-c2cccc(F)c2)c(-c2cccc(F)c2)n1 (stereo not given)	-16	/	/	/	/
Cc1c(C(=O)Nc2ccc(S(=O)(=O)Nc3ncccn3)cc2)oc2ccccc12	22	-3	0	46*	0
O=C(N/N=C\c1cn[nH]c1-c1ccccc1)c1ccc([N+](=O)[O-])cc1	-23	-16	3	58*	-1
COc1ccc(C)cc1NC(=O)C(NCC(O)c1ccccc1)c1ccccc1 (stereo not given)	-14	-7	-3	33*	0
COc1cccc(NC(=O)CN(C)C(=O)c2cccc(NS(=O)(=O)c3ccccc3)c2)c1	-10	-2	0	32*	0
Cc1cccc(CN2CCC(CNC(=O)c3c(C)oc4ncnc(N5CCCCC5)c34)CC2)c1	6	/	/	/	/
Cc1ccc(C(=O)CCNc2ccccc2)o1	-7	29	-5	33*	0
CCn1nc(NC(=O)c2ccncc2)c2cc3cc(C)ccc3nc21	34*	-14	-3	-3	0
O=C(CNC(=O)c1ccccc1Cl)OCc1cc(=O)n2ccsc2n1	10	/	/	/	-1
O=C1N/C(=N/c2ccccn2)SC1Cc1ccccc1 (stereo not given)	6	-7	5	-1	1
CC1(C)CC(=O)C=C(C#CC2(O)CCCCC2)C1	/	2	-6	/	/
COc1cccc(C2C(=O)N(C3CCCCC3)CC(=O)N2CCc2ccc(OC)c(OC)c2)c1 (stereo not given)	1	/	/	/	0
Cc1ccc(C(=O)Nc2cc(Cl)ccc2N2CCCCC2)s1	-4	-2	0	32*	1
CCc1ccc(S(=O)(=O)Nc2ccc3c(c2)n(C)c(=O)c(=O)n3C)cc1	-11	/	/	/	0
COc1ccc(CCNC(=O)CCCn2nc(C)c3sc4ccccc4c3c2=O)cc1OC	-2	/	/	/	0
COc1ccc(NC(=O)CCCN2C(=O)CCn3nc(-c4cn(C)c5ccccc45)cc32)cc1	1	/	/	/	1
N/C(=N\OC(=O)c1ccc(F)cc1)c1cccc([N+](=O)[O-])c1	3	65*	?	-1	0
Cc1cc(C)cc(N(C(=O)c2ccco2)C(C(=O)NC2CCCC2)c2ccncc2)c1 (stereo not given)	4	8	-1	37*	-1
CCOC(=O)Cn1cnc2c(nnn2-c2ccc(F)cc2)c1=O	7	-1	-4	32*	0
Cc1cc(NC(=O)C2C3C(=O)N(CC4CCCO4)C(C(=O)NCc4ccccc4)C34C=CC2(C)O4)no1 (stereo not given)	6	-5	-2	33*	1
CCCCCCSc1ccc(-c2nc3ccc(C)cn3c2NCc2ccccc2)cc1OC	-5	-7	-9	2	1
COC(=O)c1cc2c(ccn2-c2ccc(F)cc2)n1Cc1ccc(C#N)cc1	1	-5	-3	-5	6
CCC(CC)NC(=O)CSc1ccc(S(=O)(=O)N2CCCCC2)cn1	3	3	0	-3	-1
SMILES	D2 PAM-1	D2 PAM-2	D2 ag-1	D2 antagonist	D2 ag-2
COc1ccccc1N1CCN(CC(=O)Nc2cccc(F)c2)CC1	-21	-15	-3	31*	0
Cc1ccc(NC(=O)c2cccc(NC(=O)N3CCSc4ncccc43)c2)cc1Cl	-5	/	/	/	0
CCOC(=O)c1c(C)oc2c1c1c(c3ccccc32)OCN(Cc2cccnc2)C1	1	113*	?	-4	0
COC(=O)c1ccc(NC(=O)Cn2nc(C(=O)Nc3ccc(C)cc3)ccc2=O)cc1	-1	-2	-4	30*	-1
CC1CCCCC1NC(=O)COC(=O)c1c2c(nc3ccccc13)/C(=C\c1ccco1)CC2 (stereo not given)	/	-7	1	/	/
Cc1ccc(C(CC(=O)O)NC(=O)CN2C(=O)c3ccccc3C2=O)cc1 (stereo not given)	0	-8	-7	43*	1
NC(=O)c1ccc(N=Cc2c(O)ccc3ccccc23)cc1	/	0	-2	/	/
CCc1ccc(-n2nc(CO)c(C(=O)NC(C)c3ccc(Cl)cc3)n2)cc1 (stereo not given)	0	/	/	/	-1
Oc1ccc(C(=S)N2CCCC2)cc1	-6	-4	-2	9	1
CCOc1ccc(C2=NC(c3ccncc3)=Nc3ccc(C)cc3N2)cc1OCC	12	/	/	/	1
CCN(CC)CCOc1cccc(C(C)C)c1	/	-31	3	73*	2
O=C(NNC1=Nc2cccc3cccc1c23)c1ccc(Br)cc1	-23	-18	0	83*	5
CCC(=O)N(Cc1ccco1)Cc1cc2cccc(C)c2n2nnnc12	-3	-8	7	34*	1
CNC(=S)NC1CC2CCCC(C1)N2Cc1ccco1 (stereo not given)	-11	-21	-1	-8	-1
Cc1ccccc1C(C(=O)NC1CCCC1)N(C(=O)CNC(=O)c1ccco1)c1cccnc1 (stereo not given)	1	/	/	51*	1
CC12CCC(C(=O)N(CSC(=S)N/N=C\c3ccccc3Cl)C1=O)C2(C)C (stereo not given)	8	-13	3	-5	0
COc1cccc(-c2c(C(=O)N/N=C(\C)c3ccncc3)nnn2-c2nonc2N)c1	-6	-10	3	-10	0
COc1ccccc1NC(=O)N1CCCC1C(=O)Nc1nnc(C(C)C)s1 (stereo not given)	7	1	-4	15	-1
O=C(NCCN1CCCCC1)c1ccc(Cn2c(SCc3ccccc3)nc3cccnc32)cc1	4	/	/	/	0
Cc1nc2c(-c3ccc(Cl)cc3)c(C)[nH]n2c(=O)c1Cc1ccccc1	-40	-16	2	15	0
COc1ccccc1NC(=O)C(C)OC(=O)CCNS(=O)(=O)c1ccc(C)c(C)c1 (stereo not given)	-14	-28	-5	40*	0
Cc1ccc(SCCC(=O)NCc2ccco2)cc1	35*	-10	-3	-33	0
COc1ccc(C(=O)c2nccc3cc(OC)c(OC)cc23)cc1OC	15	94*	?	-16	0
Cc1ccc(/C=N\NC(=O)c2ccc3c(c2)OCO3)o1	-24	-16	-1	32*	0
Cc1sc(NC(=O)CCC(=O)O)c(C(N)=O)c1-c1ccccc1	4	15	0	47*	0
Cc1cccc(Nc2nnc(-c3ccc(C)c(S(=O)(=O)N4CCOCC4)c3)c3ccccc23)c1	3	/	/	/	0
CN(C)CCCNc1oc(-c2ccccc2Cl)nc1S(=O)(=O)c1ccc(F)cc1	-20	-21	-3	34*	2
